# Sampled rows, rich in hits. Any-hit rate of the full collection: about 3.6%.
# Mdm2 MdmX PPI: human Mdm2/MdmX binding inhibition; SaOS-2 split-luciferase Mdm2/MdmX complementation, luminescence; inhibition, % at 8 µM; 3% of 330,000 active;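 active = inhibition of at least 50% at 8 µM in the primary screen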
# Peg3 prom inh: inhibitors of Peg3 promoter | HeLa PEG-Prom luciferase reporter, luminescence, overnight | inhibition, % at 20 µM | 1.7% of 360,000 active | AID 588405;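 active = inhibition of at least 50% at 20 µM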
# KKLEB cytotox: counter-screen for CF NF-kB inhibitors: cytotoxicity. KKLEB CF airway cells viability, ATPlite luminescence, overnight; stronger effect = lower value; cells stimulated with P. aeruginosa culture filtrate. activity change (cytotoxicity), % at 5 µM. 0.36% of 360,000 active. AID 602141;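 active = corrected activity change at or below -50% at 5 µM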
# LGR2 antag: inhibitors of bursicon-induced Drosophila LGR2 receptor cAMP signaling; HEK293 LGR2, CRE-luciferase, bursicon-stimulated, 4 h; 0.35% of 380,000 active; inhibition, % at 9.99 µM;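 active = drop in luminescence signal, shown as inhibition above about 50% in the replicate tests, limit read from the data, passing the limit was not always enough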;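 note: agonist challenge used bursicon conditioned medium at about half maximal strength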
# CF NFkB inh: cystic fibrosis NF-kB activation inhibition. KKLEB NF-kB-GFP reporter, PAF-induced, GFP fluorescence overnight. inhibition, % at 5 µM. 0.86% of 360,000 active. AID 588850;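 active = at least 50% inhibition at 5 µM, scaled per plate between neutral and stimulator controls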;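 note: PAF is a Pseudomonas aeruginosa culture filtrate used as stimulus; plate controls were PAF-stimulated DMSO wells for no effect and unstimulated DMSO wells for full effect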
# HSP90 refold inh: blocks HSP90-mediated luciferase refolding in reticulocyte lysate | Rabbit reticulocyte lysate, luciferase refolding luminescence, 3 h | inhibition, % at 5.6 µM | 0.91% of 290,000 active | AID 1789;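 active = inhibition above the screen-wide mean plus 3 SD, computed separately per campaign, cut at about 16% in these data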;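 note: 0% = DMSO wells and 100% = 60 µM geldanamycin wells; inhibitors lower the luminescence because luciferase stays unfolded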
# An asterisk follows results filed as active; · = not tested or not shown.
SMILES,Mdm2 MdmX PPI,Peg3 prom inh,KKLEB cytotox,LGR2 antag,CF NFkB inh,HSP90 refold inh
CC(=O)N(C)C[C@@H]1Oc2ncc(C#CC3(O)CCCC3)cc2C(=O)N([C@@H](C)CO)C[C@H]1C,·,·,·,-11,·,·
C[C@H](CO)N1C[C@H](C)[C@H](CN(C)C(=O)Nc2ccc(C(F)(F)F)cc2)Oc2ccc(NC(=O)Nc3ccc(C(F)(F)F)cc3)cc2C1=O,·,·,·,9,·,·
CC1CC(C)CN(c2ncnc3c2cnn3Cc2ccc(Cl)cc2)C1 (configuration not stated),-7,26,-8,·,3,8
Cc1ccccc1-c1ccc([C@@H]2[C@H](CO)N3C(=O)CN(C(=O)NC4CCCC4)C[C@@H]23)cc1,·,·,·,-1,·,·
CO[C@@H]1CN(C)C(=O)c2ccc(NC(=O)c3ccc4c(c3)OCO4)cc2OC[C@H](C)N(CCC(F)(F)F)C[C@@H]1C,·,·,·,-7,·,·
Cc1[nH]n(-c2ccccc2)c(=O)c1C(c1cccc([N+](=O)[O-])c1)c1c(C)[nH]n(-c2ccccc2)c1=O,12,-2,3,7,10,6
CC1(C)CC(=O)C2=C(C1)Oc1nc3ccccc3cc1C2C(C#N)C#N (configuration not stated),48,58*,-5,·,64*,1
Cc1noc(C)c1S(=O)(=O)Nc1ccc2c(c1)C(=O)N([C@@H](C)CO)C[C@@H](C)[C@H](CN(C)Cc1ccc(Cl)c(Cl)c1)O2,·,·,·,-5,·,·
CC(=O)OCCN1C(=O)c2cccc3cc([N+](=O)[O-])cc(c23)C1=O,17,·,·,·,·,·
CC(C)(C)OC(=O)NCCCCCNC(=O)c1[nH]cnc1C(=O)N[C@@H](Cc1ccccc1)C(=O)OCc1ccccc1,31,59*,-1,2,-5,4
CC(=O)c1cccc(NC(=O)c2cccc3c(-c4cccc(C(N)=O)c4)coc23)c1,·,98*,-8,-11,-70,·
C[C@@H]1CN([C@@H](C)CO)C(=O)c2cc(NC(=O)CCCCCC(=O)Nc3ccccc3N)ccc2O[C@H]1CN(C)C(=O)Nc1cccc2ccccc12,·,·,·,-22,·,·
CC(C)NC(=O)Nc1ccc2c(c1)C(=O)N([C@@H](C)CO)C[C@H](C)[C@H](CN(C)C(=O)Nc1ccccc1)O2,·,·,·,-4,·,·
CCOC(=O)COc1cccc2c(=O)n(CC(=O)NCc3ccccc3)ccc12,47,-3,1,8,24,-1
O=[N+]([O-])c1c(NCCCO)cc(Sc2ccc(Cl)cc2)c2nonc12,·,98*,24,21,-4,-3
O=C(Nc1cc(Cl)cc2c1-c1ccc(Cl)cc1C2O)C(Cl)Cl (configuration not stated),·,95*,8,-1,-63,·
C[C@@H]1CCCCO[C@@H](CN(C)S(=O)(=O)c2ccc(F)cc2)[C@H](C)CN([C@@H](C)CO)C(=O)c2cc(NS(=O)(=O)c3ccccc3)ccc2O1,·,·,·,8,·,·
CCCCC(=O)N(C)c1c(C)nc2ccc(C(=O)N3CCN(C(C)=O)CC3)cn12,·,-10,-3,-4,13,·
CCn1c(SCC(=O)N2CCCCCC2)nc2c([nH]c3ccccc32)c1=O,6,16,8,-4,0,2
Cc1nn(C)cc1NC(=O)C[C@@H]1CC[C@@H]2[C@H](COc3ccc(NC(=O)NC(C)C)cc3C(=O)N2C)O1,·,·,·,12,·,·
O=C(C[C@H]1C=C[C@H](NC(=O)Nc2ccc(C(F)(F)F)cc2)[C@H](CO)O1)NCc1cc(F)cc(F)c1,·,·,·,-3,·,·
Cc1ccc(NC(=O)CN(C)CC(=O)Nc2cccc(F)c2)cc1S(=O)(=O)N1CCCCCC1,29,59*,-14,32,-11,-2
Cc1ccc(-c2csc(/C(C#N)=C/Nc3ccc4c(c3)OCCO4)n2)cc1,37,31,-66*,-15,68*,-3
Cc1ccnc(NC(=O)c2ccc(C(=O)c3ccccc3)cc2)c1,-10,-13,-6,55*,-25,·
C[C@H]1CN([C@@H](C)CO)S(=O)(=O)c2ccc(-c3ccncc3)cc2O[C@@H]1CN(C)C(=O)Nc1ccc(C(F)(F)F)cc1,·,·,·,-12,·,·
SMILES,Mdm2 MdmX PPI,Peg3 prom inh,KKLEB cytotox,LGR2 antag,CF NFkB inh,HSP90 refold inh
O=C(NC12CC3CC(CC(C3)C1)C2)c1ccc(-c2cccc(Cl)c2)o1,28,-298,-11,-33,-1,17*
CC1C=CC=CC=CC=CC=CC=CC=CC(OC2OC(C)C(O)C(N)C2O)CC2OC(O)(CC(O)CC(O)C(O)CCC(O)CC(O)CC(=O)OC(C)C(C)C1O)CC(O)C2C(=O)O (configuration not stated),·,-20,-9,·,55*,·
Cc1c(Cl)cccc1NC(=S)/C(=C(\[O-])c1ccc(Cl)s1)[n+]1ccccc1,6,58*,9,-3,-7,-2
CC1(C)O[C@@H]2C[C@H]3[C@@H]4CCC5=CC(=O)CC[C@]5(C)[C@@]4(F)[C@@H](O)C[C@]3(C)[C@]2(C(=O)CCl)O1,-22,3,-10,-3,77*,·
COc1cccc(OC)c1C(=O)O/N=C(\N)c1ccncc1,6,-13,-7,0,10,-1
O=C(C[C@H]1C[C@@H]2c3cc(NC(=O)C4CCOCC4)ccc3O[C@@H]2[C@H](CO)O1)NCC(F)(F)F,·,·,·,1,·,·
CC(=O)Nc1ccc(S(=O)(=O)N2CCN(c3nc(NC4CCCC4)c4ccccc4n3)CC2)cc1,40,85*,-8,·,14,7
O=C(NCC(=O)N1CCCCCCC1)c1ccc(Cl)cc1,-7,-57,-3,-38,6,·
COc1ccc(NC(=S)NNc2ccc(S(=O)(=O)Nc3ccccc3C(=O)O)cc2[N+](=O)[O-])cc1,5,8,-9,8,6,20*
COc1cc([C@@H]2C[C@H]3CN(c4ccccc4)C(=O)[C@]34CCCN24)cc(OC)c1OC,-8,87*,8,33,1,-4
O=C(/C=C/Nc1ccccc1F)c1cccs1,-165,-43,-28,80*,-6,-5
C[C@@H](NC(=O)[C@H]1[C@H](CO)[C@H]2Cn3c(ccc(C4=CCCC4)c3=O)[C@@H]1N2C(=O)C1CC1)c1ccccc1,·,·,·,-5,·,·
CN(C)CC#Cc1ccc([C@@H]2[C@@H](CO)N3C(=O)CN(C(=O)Cc4cccnc4)C[C@@H]23)cc1,·,·,·,-12,·,·
Cc1noc(C)c1S(=O)(=O)N(C)C[C@H]1Oc2ccc(NC(=O)NC3CCCCC3)cc2CC(=O)N([C@@H](C)CO)C[C@@H]1C,·,·,·,-21,·,·
CCOc1cc(/C=C2/C(=O)ON=C2C)ccc1OCc1ccc(F)cc1,30,65*,8,·,-13,-1
Cc1ccc(C(=O)/C=C/c2ccc(-c3ccc(C)cc3)o2)cc1,-3,74*,0,-5,2,-5
Cc1noc(C)c1S(=O)(=O)Nc1ccc2c(c1)C(=O)N([C@@H](C)CO)C[C@@H](C)[C@@H](CN(C)C(=O)NC(C)C)OCCCC[C@@H](C)O2,·,·,·,1,·,·
O=C(Nc1cccc(F)c1)N1CCCCN2[C@H](CO)[C@@H](c3ccc(C#CC4CC4)cc3)[C@@H]2C1,·,·,·,18,·,·
CCn1c(/C=C/c2cc(Br)ccc2O)nc2ccccc2c1=O,46,68*,-10,30,30,-5
CN1C(=O)c2cc(NC(=O)c3ccc(F)c(F)c3)ccc2OC[C@@H]2O[C@@H](CC(=O)N[C@H]3CCN(Cc4ccccc4)C3)CC[C@@H]21,·,·,·,3,·,·

# Screens: PubChem, several laboratories
